Experiments:
Test in all cases: PBM binding z-score (relative to random genomic background probes); higher = stronger binding; sequences stand for … in GC…GCGATTGACAGCGTAGAATGAAGG
[1] = system: PPARg:RXRa DBDmut IVT, anti-RXR (DBD mutation: RXRa K156A/R161A, NR concentration 270 nM, RXRa partner concentration 90 nM)
Method in brief: (§1)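 Ligand-free nuclear receptor dimers were applied to custom Agilent 4×180K protein-binding microarrays whose double-stranded probes carried direct-repeat seeds, single-nucleotide variants, half-site ablations and random human genomic background sequences in 34-nt variable regions. Incubation lasted 1 h. Binding z-scores were computed against the random background probes from regression-normalized fluorescence.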

[2] = system: PPARg:RXRa IVT, anti-PPARg (NR concentration 270 nM, RXRa partner concentration 90 nM)
Method in brief: as §1

[3] = system: PPARg DBDmut:RXRa IVT, anti-PPARg (DBD mutation: PPARg1 K132A/R137A, NR concentration 270 nM, RXRa partner concentration 90 nM)
Method in brief: as §1

[4] = system: PPARg DBDmut IVT, anti-PPARg (DBD mutation: PPARg1 K132A/R137A, NR concentration 270 nM)
Method in brief: as §1

[5] = system: PPARg homodimer (NR concentration 180 nM)
Method in brief: as §1

[6] = system: PXR:RXRa (NR concentration 270 nM, RXRa partner concentration 90 nM)
Method in brief: as §1

[7] = system: PXR homodimer (NR concentration 270 nM)
Method in brief: as §1

[8] = system: RARa:RXR (NR concentration 270 nM, RXRa partner concentration 90 nM)
Method in brief: as §1

[9] = system: RARa homodimer (NR concentration 270 nM)
Method in brief: as §1

[10] = system: RARb:RXRa (NR concentration 270 nM, RXRa partner concentration 90 nM)
Method in brief: as §1

[11] = system: RARb homodimer (NR concentration 270 nM)
Method in brief: as §1

[12] = system: RARg:RXRa (NR concentration 270 nM, RXRa partner concentration 90 nM)
Method in brief: as §1

[13] = system: RARg homodimer (NR concentration 270 nM)
Method in brief: as §1

[14] = system: RXRa DBDmut IVT, anti-RXR (DBD mutation: RXRa K156A/R161A, NR concentration 90 nM)
Method in brief: as §1

[15] = system: RXRa homodimer (NR concentration 180 nM)
Method in brief: as §1

[16] = system: THRa:RXRa (NR concentration 90 nM, RXRa partner concentration 90 nM)
Method in brief: as §1

[17] = system: THRa homodimer (NR concentration 90 nM)
Method in brief: as §1

[18] = system: VDR homodimer (NR concentration 270 nM)
Method in brief: as §1

[19] = system: VDR:RXRa (NR concentration 270 nM, RXRa partner concentration 90 nM)
Method in brief: as §1

Sequence	PBM binding z-score [1]	PBM binding z-score [2]	PBM binding z-score [3]	PBM binding z-score [4]	PBM binding z-score [5]	PBM binding z-score [6]	PBM binding z-score [7]	PBM binding z-score [8]	PBM binding z-score [9]	PBM binding z-score [10]	PBM binding z-score [11]	PBM binding z-score [12]	PBM binding z-score [13]	PBM binding z-score [14]	PBM binding z-score [15]	PBM binding z-score [16]	PBM binding z-score [17]	PBM binding z-score [18]	PBM binding z-score [19]
ACAGACAAGTGAGTGAAGGTAACTCAGCTGGACG	-0.268	-0.138	0.174	0.39	-0.0501	-0.521	-0.267	-0.183	-0.707	-0.0703	-0.464	-0.0696	0.0663	-0.283	-0.0064	-0.0405	-0.435	-0.445	–
CCTACTGGGCCACGCAAGGTCATTGATTCAGTGA	5.58	5.36	0.0336	0.776	2.02	4.51	1.84	3.48	0.546	2.81	3.66	3.09	2.61	0.396	2.62	4.54	2.64	2.93	3.62
AGTCAAAGTTCACTAGGTCACGTAAGATTCAGCT	5.56	6.73	1.41	1.03	4.02	5.52	3.91	5.75	1.46	5.27	5.29	6.62	7.17	4.43	5.44	3.72	2.54	4.43	5.1
GCTAGTTGGTCAGTAAAAGGTCACACAGCGGTCG	1.19	2.6	-0.374	-0.109	8.6	5.42	1.17	6.43	4.55	4.32	4.98	5.92	5.1	0.686	5.48	3.67	1.78	2.18	–
TCGAGTTGGTCACGGAGGTCACACACGACGGGTA	0.979	2.98	0.179	0.0233	2.35	4.79	1.32	4.55	0.63	3.84	4.47	4.77	4.81	1.32	4.92	3.77	2.24	3.52	5.91
GCTGCTAGGTCAGGTTGGTCAGCGAACGGGTACG	2.7	2.09	0.222	-1.25	0.933	0.281	-0.36	0.76	-0.581	3.31	2.73	2.68	4.03	0.514	1.11	1.8	0.422	0.896	0.566
TCTGGGAGGACACGAAAGGTCAGAGCTCGACATC	1.27	1.89	0.0227	-0.425	2.76	4.23	0.802	4.77	1.17	4.34	4.8	4.88	5.82	0.799	4.23	3.73	1.59	1.27	3.35
TCTTGTAGATCAAAGGTTAAGAACGCCGAAGCCT	2.38	3.76	0.351	0.234	1.19	2	0.16	2.42	0.244	1.86	1.51	1.82	0.951	0.794	3.38	1.53	-0.428	0.13	1.47
TGTCAAAGTTCAAAGGTAACGTACGTATCCACAC	0.385	4.52	2.01	1.18	3.53	5.63	3	6.3	1.11	4.92	3.77	6.34	5.94	4.49	6.98	2.98	0.0494	4.29	5.05
CGTCAAAGTTCAAGGTGACGTAACAGAAAGCAGC	0.983	2.9	0.379	0.562	2.88	4.44	2.3	3.88	1.52	5.21	4.19	5.57	6.39	4.67	4.63	3.25	1.36	3.17	3.91
ACTACCAGGCCAAGGGTCACTCAAGATTAGTCCG	1.41	4.54	0.921	-0.0701	2.3	3.38	0.474	4.11	1.31	3.78	4.07	4.15	3.87	0.629	4.2	3.3	1.15	2.13	3.07
CGTCCAAGGTCAATGCTAGGTAAGTGAAAGCATT	2.99	3.27	0.401	-0.137	1.55	3.28	0.34	3.5	0.168	4.88	3.93	5.7	6.12	3.33	4.48	3.84	2	2.06	–
ACAGACAGGTGAGTGAAGGAAACTCAGCTGGACG	0.214	0.274	-0.163	-1.04	-0.703	-0.793	-0.677	-0.777	-0.124	-0.0129	-0.566	-0.0497	0.189	-0.324	0.249	-0.366	-0.967	-0.21	-0.816
AGAAGGAGGTTATACGTAGATCAGGGAAGAAAGT	2.41	1.24	2.08	0.617	1.18	1	1.06	0.963	1.33	1.34	1.26	1.3	1.11	0.234	1.59	1.28	0.665	0.752	0.711
CCTCGGAGCACAACAGGAGGTCAGAGCTGCCAGA	-0.234	0.244	-0.72	-1.62	1.23	1.56	0.0895	2.01	0.0401	1.74	2.86	1.9	1.65	-0.138	1.74	1.91	0.301	0.485	1.32

— the supplement of paper PMC6555819
